# According to ChEMBL document CHEMBL3988442, “University of Dundee, Small-Polar-MMV Screening Library” (2021):
# Out of some 66,000 compounds screened, about 960 (1.5%) showed an effect of 50% or more. What follows is part of a selection rich in strong results, with near analogues and random picks from the rest.
# Tested on: Trypanosoma brucei
# Experiment: Trypanosoma brucei 72 hour study
# Type: functional, organism-based
# Design: scale not given: in the data most compounds retested in dose-response had high values
smiles,measurement,setting,value
Cc1ncc(CN2CCc3c(nc(-c4ccccn4)[nH]c3=O)C2)n1C,Percent Effect,"30.3 µM, […]",9.769%
O=c1[nH]c(-c2ccccn2)nc2c1CCN(Cc1cccc(O)c1)C2,Percent Effect,"30.3 µM, […]",-1.061%
CCn1ncc(CN2CCc3c(nc(-c4cccnc4)[nH]c3=O)C2)c1C,Percent Effect,"30 µM, 30.03 µM",24.52%
COc1ccc(CN2CCc3c(nc(-c4ccccn4)[nH]c3=O)C2)cc1,Percent Effect,"30.3 µM, […]",100.8%
O=c1[nH]c(-c2ccccn2)nc2c1CCN(S(=O)(=O)N1CCCC1)C2,Percent Effect,"30.3 µM, […]",16.13%
Cn1cccc1CN1CCc2c(nc(-c3ccccn3)[nH]c2=O)C1,Percent Effect,"30.3 µM, […]",100.6%
COc1ccccc1CN1CCc2c(nc(-c3ccccn3)[nH]c2=O)C1,Percent Effect,"30.3 µM, […]",100.6%
CCN(CC)CC1CN(CCc2ccccc2)Cc2nccn2C1.O=C(O)C(F)(F)F.O=C(O)C(F)(F)F (stereo not given),Percent Effect,"30 µM, 30.03 µM",-28.98%
CC(C)c1nn(C)c(N(C)C)c1CNCCC(=O)NC1CCCCC1,Percent Effect,"30.3 µM, […]",-9.322%
Cc1cccc(CN2C(=O)CCC23CCN(Cc2cccn2C)CC3)n1.O=C(O)C(F)(F)F.O=C(O)C(F)(F)F,Percent Effect,"30.3 µM, […]",-13.68%
Cl.O=C(CCC1CCCC1)NCCn1nc(C2CCNC2)c2cccnc21 (stereo not given),Percent Effect,"30 µM, 30.03 µM",11.21%
CN(C)c1ncc(-c2ccc(C(N)=O)cc2)c(C2CCNC2)n1.Cl (stereo not given),Percent Effect,"30.3 µM, […]",3.717%
C[C@@H]1CN(C2CCCCC2)CC[C@@]1(O)C1CCOCC1,Percent Effect,"30 µM, 30.03 µM",-20.03%
Cl.NC1CCc2nc(-c3ccncc3)nc(Nc3cccc(F)c3)c2C1 (stereo not given),Percent Effect,"30.3 µM, […]",99.62%
O=C(Nc1cccc(F)c1)NC1CCN(Cc2ccncc2)CC1,Percent Effect,"30.3 µM, […]",-25.17%
c1cc(-c2nc3c(c(NCCn4ccnn4)n2)CCNCC3)ccn1,Percent Effect,"30 µM, 30.03 µM",-15.86%
CCOCCNc1nc(-c2ccncc2)nc2c1CCNCC2,Percent Effect,"30.3 µM, […]",-307.1%
CC(Nc1nc(-c2ccncc2)nc2c1CCNC2)c1ccccc1 (stereo not given),Percent Effect,"30 µM, 30.03 µM",-57.19%
CS(=O)(=O)NCc1ncn2c1CN(Cc1cccs1)CCC2.O=C(O)C(F)(F)F.O=C(O)C(F)(F)F,Percent Effect,"30 µM, 30.03 µM",32.32%
Cc1c(C(=O)NCCC(=O)N2CCOCC2)sc2ccc(F)cc12,Percent Effect,"30 µM, 30.03 µM",-29.66%
CN1C[C@]2(CC[C@@H](C(=O)O)CC2)Oc2ccccc2C1=O,Percent Effect,"30.3 µM, […]",-13.61%
C[C@@H]1CN(C(=O)c2cccs2)C[C@]12CCN(CCN(C)C)C2=O.O=C(O)C(F)(F)F,Percent Effect,"30.3 µM, […]",-25.2%
c1nc2n(c1CN1CCOCC1)CCN(C1CCOC1)CC2 (stereo not given),Percent Effect,"30 µM, 30.03 µM",-183.8%
c1nc2n(c1CN1CCCC1)CCN(C1CCOCC1)CC2,Percent Effect,"30 µM, 30.03 µM",51.58%
O=C(O)C(F)(F)F.O=C(O)C(F)(F)F.c1nc2n(c1CN1CCCCC1)CCN(C1CCOC1)CC2 (stereo not given),Percent Effect,"30 µM, 30.03 µM",-102.4%
Cl.O=C(NCCO)C1(Cc2ccccc2-c2cccnc2)CCOCC1,Percent Effect,"30.3 µM, […]",-4.855%
COC1COC2(CCN(Cc3ccc4c(c3)OCO4)CC2)C1.O=C(O)C(F)(F)F (stereo not given),Percent Effect,"30.3 µM, […]",-15.29%
Br.Cc1ncc(C(=O)N2CCOC(C(=O)N3CCCCCC3)C2)c(C)n1 (stereo not given),Percent Effect,"30.3 µM, […]",-22.96%
O=C(NCCCN1CCOCC1)c1ccc(-n2ccc3ccccc32)s1,Percent Effect,"30 µM, 30.03 µM",-4.421%
O=C(NCCCN1CCCCC1)c1ccc(-n2ccc3ccccc32)s1,Percent Effect,"30 µM, 30.03 µM",80.76%
CCN(CC)CCNC(=O)c1ccc(-n2ccc3ccccc32)s1,Percent Effect,"30 µM, 30.03 µM",-12.39%
O=C(NCCCN1CCCC1=O)c1ccc(-n2ccc3ccccc32)s1,Percent Effect,"30 µM, 30.03 µM",23.58%
Cn1ccc2c(C(=O)NCCCN3CCCC3)cccc21,Percent Effect,"30 µM, 30.03 µM",-4.832%
O=C(NCCN1CCOCC1)c1ccc(-n2ccc3ccccc32)s1,Percent Effect,"30 µM, 30.03 µM",63.33%
COc1cc(Oc2cnc3ccccc3n2)ccc1CN1CCCC1,Percent Effect,"30 µM, 30.03 µM",-18.27%
CC1CCCCN1C(=O)c1n[nH]c(=O)c2ccccc12 (stereo not given),Percent Effect,"30.3 µM, […]",-7.93%
Cn1nnc2c1CCN(Cc1ccncc1)C2COCC1CC1.O=C(O)C(F)(F)F.O=C(O)C(F)(F)F (stereo not given),Percent Effect,"30 µM, 30.03 µM",49.24%
CCOCc1ccccc1NC(=O)NCC(C)(O)c1cccs1 (stereo not given),Percent Effect,"30 µM, 30.03 µM",-46.58%
CCOCc1ccccc1NC(=O)NCC(C)(O)c1cc(C)oc1C (stereo not given),Percent Effect,"30 µM, 30.03 µM",-15.34%
CCOCc1ccccc1NC(=O)NCC(C)(O)c1ccsc1 (stereo not given),Percent Effect,"30 µM, 30.03 µM",56.33%
Cc1nonc1CN(C)c1nc(-c2ccco2)nc2c1CCN(C)CC2,Percent Effect,"30 µM, 30.03 µM",-56.96%
Cc1ccc(-c2nc(CCNC(=O)NC3CCC(O)CC3)co2)cc1 (stereo not given),Percent Effect,10 µM,-4.374%
same,Percent Effect,"30.3 µM, […]",17.54%
Cc1ccc(-c2nc(CCNC(=O)NC3CCN(C)CC3)co2)cc1,Percent Effect,"30 µM, 30.03 µM",6.387%
O=C(NCCc1coc(-c2ccc(F)cc2)n1)NC1CC1,Percent Effect,10 µM,99.81%
same,Percent Effect,"30.3 µM, […]",99.45%
O=C(NCCc1coc(-c2ccc(F)cc2)n1)NC1CCC(O)CC1 (stereo not given),Percent Effect,"30 µM, 30.03 µM",-16.25%
COc1ccc(-c2nc(CCNC(=O)NC3CCC(O)CC3)co2)cc1 (stereo not given),Percent Effect,"30 µM, 30.03 µM",-54.4%
O=C(NCCc1coc(-c2ccccc2)n1)NC1CC1,Percent Effect,10 µM,101.4%
same,Percent Effect,"30.3 µM, […]",100%
